Laboratory results taken from PubChem BioAssay AID1722 (National Center for Advancing Translational Sciences (NCATS), 2009).
Screen size: about 290,000 compounds; fewer than 10 were called active. The call rests on the fitted dose curve. Not all results are given here.

Target: Pyruvate kinase (Leishmania mexicana) (UniProt Q27686)
Experiment: qHTS Assay for Activators of Leishmania Mexicana Pyruvate Kinase (LmPK)
Conditions: purified LmPK, Kinase-Glo ATP luminescence, 1 h; series mostly up to 57.5 µM
Text: NIH Chemical Genomics Center [NCGC] Malcolm Walkinshaw, Hugh Morgan, Linda Gilmore University of Edinburgh, UK MLPCN Grant: 1 R03 MH085697-01 NCGC Assay Overview: Pyruvate kinase (L. Mexicana) (LmPK) enzyme was supplied as a highly purified (>95% pure) sulphate-free preparation from University of Edinburgh, UK and assayed for its ability to generate ATP from ADP using phosphoenolpyruvate (PEP) as a substrate. ATP generation was detected in a coupled reaction by luciferase-mediated luminescence, an ATP-dependent process. Pyruvate kinase substrates, PEP and ADP, were present in the assay at Km and approximately 10-fold below Km respectively. The enzyme was assayed at an intermediate level of activity to screen for both inhibitors and activators.
NCGC Assay Protocol Summary: Three uL of enzyme mix (kept on ice) in assay buffer (50 mM Imidazole pH7.2, 50 mM KCl, 7 mM MgCl2, 0.01% Tween 20, 0.05% BSA) containing PEP (0.5 mM final concentration) and LmPK (0.1 nM final concentration) was dispensed into white solid bottom 1,536 well microtiter plates. 23 nL of compound were delivered by a pin tool and 1 uL of ADP mix in assay buffer (r.t; 0.1 mM final ADP concentration) was added. Plates were incubated at room temperature for 1 hour. Two uL of detection mix (Kinase-Glo, Promega; at 4 degree Celsius protected from light) was added and luminescence read by a ViewLux (Perkin Elmer) at 1 second exposure/plate. Data were normalized to the uninhibited and AC100 inhibition (no enzyme). To monitor activation, the first column contained a five-fold concentration of LmPK (0.5 nM).

Chain of Pyruvate kinase (Leishmania mexicana) (Q27686 whole entry, looked up): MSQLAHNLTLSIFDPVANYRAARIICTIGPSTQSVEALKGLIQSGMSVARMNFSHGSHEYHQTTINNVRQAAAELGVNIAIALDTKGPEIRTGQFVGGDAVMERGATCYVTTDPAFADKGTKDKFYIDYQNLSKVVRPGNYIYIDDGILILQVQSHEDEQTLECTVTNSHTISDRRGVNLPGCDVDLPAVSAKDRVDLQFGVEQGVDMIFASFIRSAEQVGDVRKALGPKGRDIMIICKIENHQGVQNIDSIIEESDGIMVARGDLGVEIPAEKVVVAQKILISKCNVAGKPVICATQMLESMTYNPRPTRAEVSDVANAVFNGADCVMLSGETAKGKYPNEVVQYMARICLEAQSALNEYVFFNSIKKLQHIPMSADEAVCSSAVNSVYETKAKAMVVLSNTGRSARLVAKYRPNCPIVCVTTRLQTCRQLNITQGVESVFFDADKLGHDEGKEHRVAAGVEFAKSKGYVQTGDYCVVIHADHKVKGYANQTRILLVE

| Structure (SMILES) | outcome |
| --- | --- |
| COc1ccc(C(=O)NC(=S)N2CCCCC2c2cccnc2)cc1OC (stereo not given) | inactive |
| CN(C)N=Nc1ccc2nc[nH]c2c1 | inactive |
| CC(=O)Nc1ccc(/C=C/C(=O)c2ccccc2)cc1 | inactive |
| COc1ccccc1OCc1nc2ccccc2s1 | inactive |
| Oc1ccccc1/C=N/n1c(-c2cccs2)n[nH]c1=S | inactive |
| O=C(Oc1ccc(-c2nc(-c3ccccn3)no2)cc1)c1ccccc1 | inactive |
| O=c1[nH]c2ccccc2n2c(-c3ccccc3)nnc12 | inactive |
| O=[N+]([O-])c1ccc2oc(-c3cccc(O)c3)nc2c1 | inactive |
| S=c1[nH]nc2c3c4c(sc3ncn12)CCCC4 | inactive |
| CCOC(=O)c1sc(NC(=O)c2ccncc2)nc1C | inactive |
| Cn1c(-c2ccco2)nc2cc3ccccc3cc21 | inactive |
| O=c1[nH]c(CCl)nc2cc(-c3ccc(Cl)cc3)sc12 | inactive |
| O=C(Nc1ccc(C(=O)O)c(O)c1)c1ccccc1 | inactive |
| CC(=O)N(C1=C(Cl)C(=O)c2ccccc2C1=O)c1ccc(C(=O)O)cc1 | inactive |
| O=c1c2c(nc3n1CCCCC3)sc1c(O)cccc12 | inactive |
| Cc1cc(NC(=O)Nc2ccccc2[N+](=O)[O-])no1 | inactive |
| COc1ccc(-c2cn3ccsc3n2)cc1 | inactive |
| CCC(=O)Nc1ccc(C(=O)Nc2cccc(OC)c2)cc1 | inactive |
| O=c1oc2ccccc2cc1-c1cn(-c2ccccc2)c(=S)[nH]1 | inactive |
| S=c1[nH]cc(-c2ccc(Cl)cc2)n1-c1ccccc1 | inactive |
| Cc1ccnc(NC(=O)c2ccoc2C)c1 | inactive |
| CCCCSc1nnc2c(n1)OC=Nc1ccccc1-2 | inactive |
| O=C(Nc1nnc(C2CC2)s1)c1ccccn1 | inactive |
| COc1ccccc1N=Cc1c(O)c2ccccc2oc1=O | inactive |

| Structure (SMILES) | outcome |
| --- | --- |
| Cc1nonc1C(=O)N/N=C/c1ccc(O)cc1 | inactive |
| CC(C)Oc1ccc(CCc2n[nH]c(=S)n2Cc2ccccc2)cc1 | inactive |
| CCc1n[nH]c(=S)n1/N=C/c1c[nH]c2ccc(Br)cc12 | inactive |
| COc1cc(OC)c(C(=O)Nc2ccc(N(C)C)cc2)cc1OC | inactive |
| CC(C)c1ccc(Nc2ncccc2C#N)cc1 | inactive |
| O=C(Nc1cccc2ccccc12)c1onc2c1CCCC2 | inactive |
| CN(C)c1nc(=Nc2cccc(Cl)c2)ss1 | inactive |
| Oc1ccc(N=Nc2nccs2)c(O)c1 | inactive |
| CCc1nnc(NS(=O)(=O)c2ccc(N=Cc3c(C)[nH]n(-c4ccc(C)cc4)c3=O)cc2)s1 | inactive |
| Cc1ccc(NC(=O)c2sccc2C)cc1[N+](=O)[O-] | inactive |
| Cc1cc(C(=O)COC(=O)C2CC2)c(C)n1-c1ccc(F)cc1 | inactive |
| CCCCCC(=O)NC(=S)NNC(=O)c1ccc([N+](=O)[O-])cc1 | inactive |
| COC(=O)c1ccc(NCC(=O)c2ccccc2)cc1 | inactive |
| N/C(=N\OC(=O)c1ccc([N+](=O)[O-])cc1)c1ccccn1 | inactive |
| CCOc1ccc(NC(=O)Nc2cc(C)ccc2OC)cc1 | inactive |
| COc1ccccc1C(=O)Nc1ccc(NC(=O)c2ccco2)c(C)c1 | inactive |
| O=c1oc2cc(O)ccc2cc1-c1ccc(F)cc1 | inactive |
| CC(OC(=O)c1ccc2ccccc2n1)C(=O)c1ccccc1 (stereo not given) | inactive |
| Nc1[nH][nH]c(=O)c1N=Nc1ccc2c(c1)OCO2 | inactive |
| Cc1ccc(OCc2n[nH]c(=S)n2-c2ccccc2)cc1 | inactive |
| O=C(/C=C/c1ccc(N2CCOCC2)cc1)c1ccccc1 | inactive |
| O=C1Nc2ccc(Br)cc2/C1=N/N=C/C1=C(N2CCOCC2)C(=C\c2ccccc2)/CC1 | inactive |
| COc1ccc(C(=O)C[n+]2ccc(N)c(C)c2C)cc1 | inactive |
| S=c1[nH]nc(COc2ccccc2)n1-c1ccccc1 | inactive |

| Structure (SMILES) | outcome |
| --- | --- |
| COc1ccc(C(CC(=O)c2ccccc2)S(=O)(=O)c2ccccc2)cc1 (stereo not given) | inactive |
| S=c1[nH]nc(CSCc2ccc(Cl)cc2Cl)n1-c1ccccc1 | inactive |
| C(=N\Nc1ccc2ccccc2n1)/c1ccc2c(c1)OCO2 | inactive |
| Cc1ccc(-n2c(-c3ccc(Cl)cc3)n[nH]c2=S)cc1 | inactive |
| O=c1c(-c2ccccc2)coc2cc(O)ccc12 | inactive |
| CN(C)c1ccc(Nc2c3c4c(cccc4n(C)c2=O)C(=O)c2ccccc2-3)cc1 | inactive |
| COc1ccc(-c2cn(-c3ccc(OC)cc3)c(=S)[nH]2)cc1 | inactive |
| O=C(CSC(=S)N1CCOCC1)c1ccccc1 | inactive |
| CSc1ccc(/C=N/NC(=O)c2cccc(Cl)c2)cc1 | inactive |
| COc1ccc(-c2nc(-c3ccccc3)no2)c(OC)c1 | inactive |
| Cc1cccc(NC(=O)/C=C/c2ccc3c(c2)OCO3)n1 | inactive |
| O=C(Nc1ccc(Cl)cn1)c1ccc2c(c1)OCCO2 | inactive |
| Cc1c(Cl)cccc1NC(=O)Nc1ccc(C(=O)N2CCCC2)cc1 | inactive |
| Cc1cccc(/C(N)=N/OC(=O)c2ccccc2Cl)c1 | inactive |
| CN=C1C=C/C(=N/N=c2\ccn(O)cc2C)C=C1C | inactive |
| COc1cccc(/C=C/c2ccc3ccccc3n2)c1OC(C)=O | inactive |
| Cc1n[nH]c(=O)nc1N/N=C/c1cccs1 | inactive |
| COc1ccc(-n2c(-c3ccc(OC)c(OC)c3)n[nH]c2=S)cc1 | inactive |
| c1csc(-c2nc(-c3ccncc3)no2)c1 | inactive |
| Cc1ccn2cc(-c3nonc3C)cc2c1 | inactive |
| COc1cc(SC)ccc1C(=O)Nc1nc(C)cs1 | inactive |
| O=c1c2ccccc2cnn1Cc1n[nH]c(=S)n1-c1ccccc1F | inactive |
| O=C(/C=C/c1ccccc1)c1ccccc1O | inactive |
| Cc1nc(-c2ccc(NC(=O)c3cccs3)cc2)cs1 | inactive |

| Structure (SMILES) | outcome |
| --- | --- |
| CCN(CC)c1ccc2oc(=O)c(C)nc2c1 | inactive |
| S=c1[nH]ccn1-c1ccc(Cl)cc1 | inactive |
| N=c1oc2ccccc2cc1C(=O)N/N=C/c1ccccc1 | inactive |
| COc1cccc(C(=O)Nc2ccc(N3CCCC3)cc2)c1 | inactive |
| COc1ccc(C(=O)Nc2ccccc2C(=O)N/N=C/c2ccccc2OC)cc1 | inactive |
| O=C(O)/C=C/C(=O)NNc1ccc([N+](=O)[O-])cc1 | inactive |
| Clc1ccc2nc(CSc3ccccc3)cn2c1 | inactive |
| C/C(=N\NC(=O)OC(C)(C)C)c1ccc[nH]1 | inactive |
| Cn1c(-c2sc3cc(C(F)(F)F)cnc3c2-c2ccccc2)n[nH]c1=S | inactive |
| COc1ccc(-c2cn3ccc(C)cc3n2)cc1 | inactive |
| Cc1cnc(NC(=O)c2ccccn2)s1 | inactive |
| S=c1[nH]nc(-c2cc(-c3ccsc3)n[nH]2)n1-c1ccccc1 | inactive |
| COc1ccc(C2=Nc3cc(C)ccc3OC2)cc1 | inactive |
| NC(=O)Cc1ccc2sc(-c3ccccc3)nc2c1 | inactive |
| CCc1ccc2nc3sc(C(=O)Nc4nnc(CC)s4)c(N)c3cc2c1 | inactive |
| COc1cccc(C(=O)Nc2ccc(NC(=O)c3ccco3)cn2)c1 | inactive |
| Cc1csc(NC(=O)Nc2ccccc2[N+](=O)[O-])n1 | inactive |
| O=[N+]([O-])c1ccc2nc(-c3ccccn3)[nH]c2c1 | inactive |
| CCOc1cnc(C(=O)NNC(=O)c2ccccc2Br)o1 | inactive |
| c1ccc(CN=C2Nc3ccccc3CS2)nc1 | inactive |
| C=CCn1c(-c2ccccc2OCC)n[nH]c1=S | inactive |
| COc1ccc(C(=O)Nc2ccccc2C(=O)N/N=C/c2ccc(O)c(OC)c2)cc1 | inactive |
| CCOc1ccc(C(=O)Nc2cccc(SC)c2)cc1 | inactive |
| O=C(Nc1ccc2c(c1)OCCO2)c1cnccn1 | inactive |

| Structure (SMILES) | outcome |
| --- | --- |
| C=CCNC(=S)N1CCN(CCN=Cc2c(C)[nH]n(-c3ccc([N+](=O)[O-])cc3)c2=O)CC1 | inactive |
| Cc1ccc(-n2[nH]c(C)c(/C=N/N3C(=O)c4cccc5cccc(c45)C3=O)c2=O)cc1 | inactive |
| Cc1ccc(C)c2c1cc(C)c1nnc(SCC(=O)Nc3cccc(C(=O)O)c3)n12 | inactive |
| Cc1ccc(NCc2n[nH]c(=S)n2-c2ccccc2)cc1Cl | inactive |
| COc1cccc(/C=N\NC(=O)C2=NNC(=O)C2C)c1O (stereo not given) | inactive |
| S=c1[nH]nc(-c2cccs2)n1/N=C/c1cccs1 | inactive |
| CSC1=N/C(=C\C=C\c2cccs2)C(=O)S1 | inactive |
| O=C(Nc1ccccc1)c1ccc2c(c1)OCO2 | inactive |
| CCc1cc(-c2n[nH]c(=S)n2CC(C)C)cs1 | inactive |
| Cc1[nH]n(-c2ccc([N+](=O)[O-])cc2)c(=O)c1C=NCCN1CCN(C(=O)c2ccccc2F)CC1 | inactive |
| Cc1cc(C(=O)N/N=C/c2ccc(N3CCOCC3)cc2)c(C)o1 | inactive |
| O=C(Nc1nc2ccccc2s1)c1ccc2c(c1)OCO2 | inactive |
| O=C(Nc1ccccc1)Nc1ccccc1C(=O)NCc1ccco1 | inactive |
| Cn1cccc1C(=O)Nc1nccs1 | inactive |
| O=c1c2ccccc2ncn1/N=C/c1ccccc1 | inactive |
| C=CCn1c(C)cc(C2=NNC(=NCC)SC2)c1C | inactive |
| c1c2c(cc3sc(N4CCCCC4)nc13)OCCO2 | inactive |
| O=C1/C(=C/c2cccs2)CCc2ccccc21 | inactive |
| Clc1ccc(-c2cc(-c3ccccn3)on2)c(Cl)c1 | inactive |
| O=C1CSC(=S)N1/N=C/c1ccc(O)c([N+](=O)[O-])c1 | inactive |
| COc1ccc(OC)c(-n2c(-c3ccn[nH]3)n[nH]c2=S)c1 | inactive |
| CCn1c(CSCc2c(Cl)cccc2Cl)n[nH]c1=S | inactive |
| O=C(/C=C/c1ccc2c(c1)OCCO2)c1ccc(O)cc1 | inactive |
| Cc1ccc(F)c(NC(=O)CCc2ccccc2)c1 | inactive |

| Structure (SMILES) | outcome |
| --- | --- |
| COc1ccc(C(=O)/C=C/Nc2ccccn2)cc1 | inactive |
| Cn1cc([N+](=O)[O-])c(C(=O)Nc2ccc3c(c2)OCCO3)n1 | inactive |
| c1ccc2[nH]c(-c3nc4ccccc4[nH]3)nc2c1 | inactive |
| CC(=O)Oc1ccccc1C(=O)Nc1ncc([N+](=O)[O-])s1 | inactive |
| O=C(c1ccc(F)cc1)n1c(=S)nc2ccccn21 | inactive |
| C/C(=N\NC(=O)CC(C)C)c1c(C(F)(F)F)[nH]n(-c2nc3ccccc3s2)c1=O | inactive |
| c1ccc(-c2noc(-c3cccs3)n2)nc1 | inactive |
| Cc1ccc(-c2nc3ccccc3[nH]2)cc1N | inactive |
| CCCCC(CC(C)O)c1n[nH]c(=S)n1-c1ccccc1 (stereo not given) | inactive |
| COc1ccc(C(=O)Nc2ccc(F)cc2F)cc1 | inactive |
| Nc1ncc(-c2cc3ccccc3oc2=O)s1 | inactive |
| CN(C)CCCSc1ccccc1NC(=O)/C=C/c1ccccc1 | inactive |
| COc1ccccc1-n1c(-c2cc(-c3ccco3)[nH]n2)n[nH]c1=S | inactive |
| COCn1c(COc2ccccc2)nc2ccccc21 | inactive |
| N/C(=N\OC(=O)CCC1CCCCC1)c1ccccn1 | inactive |
| CCCc1cc(-c2n[nH]c(=S)n2Cc2ccccc2)cs1 | inactive |
| O=C(OC1CCOC1=O)c1ccc(-c2nc3ccccc3s2)s1 (stereo not given) | inactive |
| COc1cccc(C(=O)c2cc3ccc(O)cc3oc2=O)c1 | inactive |
| COc1cccc(-c2nc3cc(C)ccc3o2)c1 | inactive |
| C=CCn1c(-c2ccc3[nH]c(C)c(C)c3c2)n[nH]c1=S | inactive |
